Assay outcomes from PubChem BioAssay.
D3 ag: agonists of human D3 dopamine receptor. actives 0.58% (n = 410,000). D3R DiscoveRx beta-arrestin cells, luminescence, 90 min. P35462. max activation, %; in the data active = max activation above about 30%; also: 0% is about no effect
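Agonist mode: compounds and dopamine controls were applied to plated cells for 90 min at 37 degrees C after an overnight attachment at 1500 cells/well. Luminescent read-out followed 30 - 60 minutes at room temperature with DiscoveRx detection reagent.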
GLP1R inv ag: GLP-1 receptor (human) inverse agonism. P43220. HEK293 GLP-1R CRE-luciferase, luminescence, 24 h; GLP-1R form is constitutively active. Potency, µM (series often up to 38.3 µM), for the others: top-dose activity change, negative = inhibition, hits mostly inhibitors. actives 1.6% (n = 410,000); also: potency is read from the fitted curve at half-maximal effect; % is scaled to controls: 0 for no effect and ±100 for the full control effect; nearly all actives have a fitted effect of over 55% in size
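HEK293 cells stably co-expressing constitutively active GLP-1R and a cAMP-responsive luciferase reporter were seeded in DMEM with 10% Nu serum, given compounds after 12 h, and incubated 24 h at 37 deg C. Luminescence was then read.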
DRD3 antagonist: antagonists of human D3 dopamine receptor. max response, negative = inhibition, %. actives 2.5% (n = 360,000). D3R cells, DiscoveRx beta-arrestin luminescence, antagonist mode; stronger effect = lower value. P35462; in the data active = max response below about -50%; inconclusive = no clear call, values can overlap the other calls; also: % is scaled to controls: 0 for no effect and ±100 for the full control effect
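Cells plated overnight at 1500 cells/well, then exposed to library compounds with dopamine controls for 90 minutes at 37 degrees C. DiscoveRx reagent added for 30–60 minutes at room temperature; luminescence read, quantitative HTS format.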
ClpP mod: qHTS Assay for Activators of ClpP. AID 651965, 2013. Potency, µM (top dose mostly 57.5 µM), for inactives: at the highest dose activity change, negative = active. ATP-dependent Clp protease proteolytic subunit (Bacillus subtilis (strain 168)), P80244. purified B. subtilis ClpP, FRET peptide cleavage, 20 min. actives 1.9% (n = 340,000); active = well fitted falling curve with a large enough effect; inconclusive = small, poorly fitted or top-dose-only effect; inactive = no such curve, though single readings can be large or run the other way; also: potency is read from the fitted curve at half-maximal effect; the source files actives as falling curves though it sought activators and does not explain the sign; nearly all actives have a fitted effect of over 65% in size
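Purified B. subtilis ClpP, 10 microg/mL final in Tris/HCl pH8 with KCl, BSA, glycerol and Tween-20, cleaved an Abz/nitrotyrosine-quenched decapeptide. Fluorescence (ex 320, em 430) was read at 0 and 20 min at room temperature. Delta was normalized to 5.8 microM ADEP and DMSO/no-enzyme controls.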
GLP-1R agonist: GLP-1 receptor (human) agonism | HEK293 GLP-1R CRE-luciferase, luminescence, 4-6 h; cells express a hypersensitive GLP-1R form | AID 624172 | Potency, µM (series often up to 45.6 µM), inactives show at the highest dose activation, usual class: activators | actives 0.007% (n = 380,000); also: potency is read from the fitted curve at half-maximal effect; % of control where 0% means no effect
GLP1R cytotox: cytotoxic in the GLP-1 receptor inverse agonist counter-screen. HEK293 cAMP-luciferase reporter cells, luminescence, 24 h. Potency, µM (highest dose often 38.3 µM), for the others: at the top dose activity change, negative = inhibition, actives largely listed as inhibitors. actives 0.13% (n = 410,000). AID 624418;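 also: loss of luciferase light is scored as toxicity; potency is read from the fitted curve at half-maximal effect; % is scaled to controls: 0 for no effect and ±100 for the full control effect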
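Seeding density was 200 cells/uL; after overnight-length (12 h) culture, 23 nL compounds went on for 24 h at 37 °C. Readout used a luciferase detection reagent, luminescence taken after 12 min at room temperature.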
Numbers without * were called inactive; ? = inconclusive; nt = not tested or not shown. Only some compounds are listed: those with a hit (about 5.7% of all), similar ones and a draw of the others. Unless noted, calls follow the shape of the dose curve; as a rule, active = well fitted curve in the direction sought with a large enough effect; inconclusive = small, poorly fitted or top-dose-only effect, or another doubt; inactive = no such curve, though single readings can be large; an effect the other way counts as inactive or inconclusive.

SMILES	D3 ag	GLP1R inv ag	DRD3 antagonist	ClpP mod	GLP-1R agonist	GLP1R cytotox
COc1ccc(-c2nnc(SCC(=O)NCCc3ccc(OC)c(OC)c3)nc2-c2ccc(OC)cc2)cc1	-16	1%	nt	-1%	nt	0%
Cc1ccc(CN2CCSc3ccc(C(=O)NC4CCN(Cc5ccccc5)CC4)cc32)cc1	-19	-16%	-83*	nt	15%	-4%
COc1ccc(NC(=O)CN(C)C(=O)C(C)Sc2ccccc2)cc1 (stereo not drawn)	12	7%	2	1%	-1%	-3%
Clc1ccccc1-c1nnc2sc(-c3ccc(Br)o3)nn12	-1	0%	30	-15%	12%	1%
CCOC(=O)C1CCN(Cc2ccc(OC)c(OCc3ccccc3)c2)CC1	-18	?	-65*	0%	3%	-1%
CCCCCc1ccc(-c2nnc(N)s2)cc1	25	227%	8	nt	18%	17%
Cn1cnc2c1c(=O)n(Cc1cccc(Br)c1)c(=O)n2C	0	4%	-29	-5%	4%	3%
Cc1oc2cc3oc(=O)c(CCC(=O)NC4CC4)c(C)c3cc2c1C	79*	5%	78	-27%	6%	1%
CCCCCCCc1nc2sc3c(c2c(=O)n1N)CC(C)(C)OC3	-5	12%	3	nt	6%	-7%
CCn1nc(C)c2c(-c3ccccc3)cc(=O)n(C(C)C(=O)Nc3ccc(OC)c(OC)c3)c21 (stereo not drawn)	-7	11%	nt	22%	nt	-1%
CC12CCC(C(=O)NNc3ccc([N+](=O)[O-])cc3)(OC1=O)C2(C)C (stereo not drawn)	-9	?	-19	nt	-1%	-29%
COc1ccc(-c2nc(CNS(=O)(=O)c3cccc(F)c3)cs2)cc1	-8	-29%	nt	?	nt	0%
COC(=O)c1cc2c(ccn2-c2ccc(F)cc2)n1CC(C)C	-5	-7%	9	28µM*	2%	22%
Cc1ccc(C(=O)NCCN2CCN(C(=O)c3ccc(C)c(C)c3)CC2)cc1C	-28	-15%	-98*	0%	1%	-12%
O=S1(=O)CCOC[C@H](c2ccccc2)N1Cc1cccc(Cl)c1	-13	?	-59*	-1%	-6%	17%
COCC(=O)Nc1nnc(-c2cccs2)s1	-3	23%	-72*	?	-1%	24%
Cc1nc2ncnn2c(C)c1CCC(=O)N1CCN(c2ccccc2)CC1	-5	11%	nt	-4%	-2%	3%
CCOc1ccc(CN2CCC(n3nccc3NC(=O)CCCc3ccccc3)CC2)cc1	-2	?	-55*	-4%	-6%	5%
Cc1ccc(NC(=O)Cn2cc3c(n2)CCCC3)cc1Cl	-15	?	nt	-1%	nt	0%
COc1cc2[nH]c(=O)c(C(=O)NCc3ccc(F)cc3)c(O)c2cc1OC	-1	-15%	0	-7%	5%	3%
O=C(NCc1ccccc1)c1cccc(COc2cccc(Cl)c2)c1	2	7.9µM*	-18	-1%	-2%	-12%
COCCN(CCOC)Cc1cc(=O)oc2cc(OC)ccc12	5	19%	16	?	14%	3%
c1ccc(CNCCC(Cc2ccccc2)c2ccco2)cc1 (stereo not drawn)	-34	8.9µM*	-10	7%	-6%	?
Cc1ccc(S(=O)(=O)Nc2cccc(C(=O)N3CCN(c4ccccc4O)CC3)c2)cc1F	12	?	-7	nt	11%	-15%
CCC(C)NC(=O)CSC1=Nc2ccccc2C2=NC(CC(=O)NCc3ccccc3)C(=O)N12 (stereo not drawn)	-5	14%	2	28µM*	1%	-14%
SMILES	D3 ag	GLP1R inv ag	DRD3 antagonist	ClpP mod	GLP-1R agonist	GLP1R cytotox
COc1c(N)c2c(c([N+](=O)[O-])c1OC)C(=O)OC2	-4	-23%	-12	-3%	-16%	-15%
O=C(Cc1ccccc1)Nc1cccc(-c2nnc(-c3ccco3)o2)c1	9	-22%	55	25µM*	3%	-4%
CCOC(=O)CN[C@@H](C(=O)N1CC[C@H]1C(=O)NCc1ccc(/C(N)=N/O)cc1)C1CCCCC1	4	nt	nt	nt	-1%	nt
C(=NNc1nnn(Cc2ccccc2)n1)c1ccccc1	-6	?	-5	-2%	3%	12%
COc1ccc(/C=C\c2onc(C)c2S(=O)(=O)N2CCC(C(=O)Nc3cccc(C)c3C)CC2)cc1	6	5%	nt	-2%	nt	5%
Fc1cccc(NCc2ccccc2-c2nnc(-c3ccccc3Cl)o2)c1	-1	23%	nt	1%	nt	-3%
N#CC1=C(SCC(=O)Nc2cccc3cccnc23)NC(=O)C(C#N)C12CCCCC2 (stereo not drawn)	39*	0%	35	0%	-7%	-21%
Cc1c(C(=O)OCCN2CCCCC2)oc2ccccc12	-4	0%	-61*	-25%	4%	27%
COc1cc(C2CC(=O)Oc3c(C(CCN4CCN(c5ccccc5)CC4)c4ccc(N(C)C)cc4)c(OC)cc(OC)c32)cc(OC)c1OC (stereo not drawn)	-14	0%	-103*	-3%	5%	-7%
COc1ccc(-c2cn3c(C)c(C(=O)NCCN4CCOCC4)sc3n2)cc1	4	-1%	-4	22µM*	1%	-5%
COc1cccc(N2CCN(C(=O)C3CCCN(c4ncnc5c4nc4n5CCCCC4)C3)CC2)c1 (stereo not drawn)	9	4.5µM*	46	2%	10%	?
O=C(Nc1ccccc1Cl)C1CCCN(c2ncnc3c2nc2n3CCCCC2)C1 (stereo not drawn)	9	3.2µM*	37	nt	11%	-14%
O=c1n(-c2ccccc2)c(=O)n2n1CCCC2	42*	-9%	?	1%	-10%	-28%
Cc1cc(=O)oc2cc(OCC3CC(c4ccc(Cl)cc4)=NO3)ccc12 (stereo not drawn)	0	0%	13	28µM*	3%	-14%
COc1ccccc1N1CCN(C2CCN(C(=O)c3cccs3)CC2)CC1	-17	1%	-63*	-1%	-4%	-6%
COc1ccc(CC(N)c2csc(NC(=O)Nc3ccccc3Cc3ccccc3)n2)cc1 (stereo not drawn)	-12	?	?	-4%	-19%	-22%
NC(=S)N/N=C/c1ccccc1OC(=O)/C=C/c1ccccc1	-1	2.5µM*	-7	-2%	14%	-10%
CCCCCCn1c(=O)n2n(c1=O)C[C@]1(OC(=O)NCc3ccccc3)CN(S(=O)(=O)c3ccc(C)cc3)C[C@]1(O)C2	3	-28%	22	0%	7%	-25%
CCOC(=O)c1csc(NC(=O)CCS(=O)(=O)c2ccc(Cl)cc2)n1	0	-1%	12	-3%	7%	12%
